High-throughput results deposited in PubChem by National Center for Advancing Translational Sciences (NCATS).
SW480 rereplic: A quantitative high throughput screen for small molecules that induce DNA re-replication in SW480 colon adenocarcinoma cells; Potency, µM (titrated, usually from 46.1 µM), inactives show at the top dose re-replication activation, usual class: activators; AID 624297, 2012; SW480 DNA re-replication, Hoechst DNA content imaging, 48 h; actives 1.8% (n = 340,000); also: % of control where 0% means no effect; nearly all actives have a fitted effect of over 55% in size
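Readout is total intensity of Hoechst-stained nuclei, excited at 405 nm and collected at 500-530 nm. Compound treatment lasted 48 hr at 37 C in 5% CO2 before staining.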
KB-3-1 tox: qHTS assay for MDR1-selective chemotherapeutics: Primary screen using the parental adenocarcinoma cell KB-3-1; KB-3-1 viability, CellTiter-Glo ATP luminescence, 72 h; Potency, µM (titrated, usually from 46.1 µM), hits mostly cytotoxic; actives 1.4% (n = 400,000); AID 1347075, 2019; also: % is scaled to controls: 0 for no effect and ±100 for the full control effect; nearly all actives have a fitted effect of over 60% in size
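Viability of parental KB-3-1 cells, measured by CellTiter-Glo luminescence, followed a 72 h incubation at 37 °C with pinned compounds in phenol-red-free DMEM containing 10% FBS.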
ELG1 repair inh: qHTS screen for small molecules that inhibit ELG1-dependent DNA repair in human embryonic kidney (HEK293T) cells expressing luciferase-tagged ELG1. HEK293T ELG1-luciferase reporter, luminescence, 16 h; DNA damage induced by 5-fluorouridine. Potency, µM (titrated, usually from 46.1 µM), inactives show at the highest dose activity change, negative = inhibition, actives largely listed as inhibitors. actives 2.3% (n = 330,000). AID 504467, 2011; also: % is scaled to controls: 0 for no effect and ±100 for the full control effect; nearly all actives have a fitted effect of over 55% in size
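Quantitative HTS, concentration-response format. 2,000 cells/well co-treated with 5-fluorouridine and compound, 16 hr in 5% CO2 at 37 °C; ONE-Glo luminescence read after 30 min.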
KB-V1 cytotox: qHTS assay for MDR1-selective chemotherapeutics: Primary screen using the drug-selected MDR subline cells KB-V1; actives 3.4% (n = 400,000); KB-V1 MDR cells viability, CellTiter-Glo, 72 h; Potency, µM (series often up to 46.1 µM), most hits filed as cytotoxic; AID 1347076, 2019; also: % is scaled to controls: 0 for no effect and ±100 for the full control effect; nearly all actives have a fitted effect of over 60% in size
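Luminescent ATP read-out (CellTiter-Glo, 10 min) measures survival of drug-selected KB-V1 MDR cells after 72 h, 37 degrees C compound exposure. Medium: phenol-red-free DMEM, 10% FBS. Values from fitted concentration-response curves.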
MCF10A rerep: A quantitative high throughput screen for small molecules that induce DNA re-replication in MCF 10a normal breast cells | MCF 10A DNA re-replication, Hoechst nuclear intensity, 48 h | Potency, µM (series often up to 46.1 µM), for inactives: top-dose activity, positive = re-replication, actives largely listed as activators | actives 2.9% (n = 350,000) | AID 624296, 2012; also: % of control where 0% means no effect; nearly all actives have a fitted effect of over 50% in size
* hit, by the source's call; i = inactive; ? = inconclusive; . = no result given; ! = not active in a repeat; [ ] = dose if it differs, or a comment. The list is not random: actives were taken first. Their share in the collection is about 8.1%. Calls follow the shape of the dose curve; as a rule, active = well fitted curve in the direction sought with a large enough effect; inconclusive = small, poorly fitted or top-dose-only effect, or another doubt; inactive = no such curve, though single readings can be large; an effect the other way counts as inactive or inconclusive. Potency is read from the fitted curve at half-maximal effect.

SMILES	SW480 rereplic	KB-3-1 tox	ELG1 repair inh	KB-V1 cytotox	MCF10A rerep
CCCCn1c(=O)c(C(=O)NCCc2ccccc2)c(O)c2ccccc21	-38.7%	i	-23.4%	i	18.4µM*
O=c1c2ccccc2nc(/C=C/c2ccccc2)n1-c1ccccc1O	?	i	?	i	?
CC1CCN(c2ccccc2NC(=O)c2cc3ccccc3o2)CC1	13.0%	i	4.3%	i	?
CCn1cc(C(=O)N[C@@H](C)C(=O)OC)c(=O)c2cc3c(cc21)OCO3	-6.3%	i	?	i	-11.9%
CCCC(C)C1(CC)C(=O)NC(=S)NC1=O (configuration not stated)	1.0%	.	.	.	-1.5%
Cn1ncnc2c(=O)n(C)c(=O)nc1-2	0.5%	0.651µM*	6.51µM*	0.731µM*	18.4µM*
CCOC(=O)c1ccc(NC(=O)c2cccn(Cc3ccccc3F)c2=O)cc1	.	i	.	5.8µM*	.
CCCCCn1c(=O)c(C(=O)NCc2ccncc2)c(O)c2ccccc21	?	5.8µM*	-29.0%	2.59µM*	?
O=C1NC(=O)C2(CCCc3ccc(N(CCCl)CCCl)cc32)N1 (configuration not stated)	16.4µM*	i	.	i	18.4µM*
O=c1ccc2c(O)c3ccoc3cc2o1	0.184µM*	i	?	i	10.8%
O=C(CSc1nnc(NC(=O)c2ccccc2F)s1)NCc1ccc(F)cc1	?	i	?	i	6.4%
CCOC(=O)C(=CNc1ccc(C(O)(C(=O)OCC)C(F)(F)F)cc1C)C(=O)OCC (configuration not stated)	-5.0%	i	18.4µM*	?	?
CC(C)CC(NC(=O)C1CCCCC1)C(=O)N1CCC2(CC1)OCCO2 (configuration not stated)	-7.8%	i	2.9%	10.3µM*	-1.0%
O=c1[nH]c2ccccc2n1C1CCN(C(CCc2ccccc2)c2nnnn2C2CCCC2)CC1 (configuration not stated)	.	?	.	3.26µM*	.
CCCNC1=C(C)C(=O)C2=C(C1=O)C(COC(N)=O)[C@]1(OC)C3NC3CN21 (some centres not stated)	6.2%	18.4µM*	?	i	-28.9%
C[C@@H]1O[C@@H](O[C@H]2C[C@@H](O)[C@]3(CO)[C@@H]4C(CC[C@]3(O)C2)[C@@]2(O)CC[C@H](C3COC(=O)C3)[C@@]2(C)C[C@H]4O)[C@H](O)[C@H](O)[C@H]1O (some centres not stated)	?	1.16µM*	1.78µM*	1.84µM*	-43.6%
BrCC1C[n+]2c(SCc3ccccc3)nc3sc4c(c3c2O1)CCCC4 (configuration not stated)	-6.8%	i	0.0%	i	2.1%
S=P(NCCNP(=S)(N1CC1)N1CC1)(N1CC1)N1CC1	?	i	.	i	?
COC(=O)[C@]1(C)N[C@H](CN(C)S(=O)(=O)c2ccc(-c3ccccc3)cc2)[C@@H]2C(=O)N(Cc3ccccc3)C(=O)[C@@H]21	4.0%	i	?	i	?
CCC1C(c2cc(OC)c(OC)c(OC)c2)c2cc3c(cc2OC1N1CCCC1)OCO3 (configuration not stated)	8.2µM*	4.11µM*	.	5.17µM*	4.11µM*
S=c1[nH]nc(C2CC2)n1Cc1ccccc1	-2.5%	i	13.0%	i	-21.6%
Cc1cc(C)cc(-n2c(/C=C/c3cccc(F)c3)nc3ccccc3c2=O)c1	.	i	.	?	.
CC1=NN(C)C(=O)C1Cc1c(F)cccc1Cl (configuration not stated)	-54.0%	i	.	i	3.9%
Cc1ccc(NC(=O)c2ncn(CC(=O)NCc3ccc4c(c3)OCO4)n2)cc1C	10.5%	i	?	i	59.9%
CCOC(=O)C(O)(c1ccc(N(CC)S(=O)(=O)c2ccc(C)cc2)cc1)C(F)(F)F (configuration not stated)	?	i	-7.1%	18.4µM*	?
SMILES	SW480 rereplic	KB-3-1 tox	ELG1 repair inh	KB-V1 cytotox	MCF10A rerep
C[C@]12CC[C@H](O)CC1=CCC1C2CC[C@@]2(C)C1CC[C@@H]2OCc1ccccc1 (some centres not stated)	1.3%	i	19.2%	i	2.5%
C=CCn1c(O)c(C(CC)=NCCC2=CCCCC2)c(=O)[nH]c1=O	-20.1%	i	-2.3%	8.91µM*	13.8%
CCN(C(=O)COC(=O)c1cc(C)n(C2CC2)c1C)c1ccccc1	-2.2%	i	3.7%	2.59µM*	?
O=C(Nc1ccccc1)c1c(O)c2c(n(Cc3ccco3)c1=O)CCCC2	-3.8%	?	?	i	2.4%
CCOC(=O)[C@]12Cc3c(cc(OC)c(OC)c3OC)[C@H]1N(Cc1ccccc1)C(=O)c1ccccc12	0.2%	i	.	?	?
COC1CC(O[C@H]2/C(C)=C/CC3CC(C[C@]4(CCC(C)C(C5CCCCC5)O4)O3)OC(=O)[C@H]3C=C(C)/C(=N/O)C4OC/C(=C\C=C\[C@@H]2C)[C@@]43O)OC(C)C1O (some centres not stated)	8.4%	.	.	.	?
O=C(COC(=O)CCc1c[nH]c2ccccc12)Nc1ccc([N+](=O)[O-])cc1	-45.6%	i	2.5%	i	-81.6%
CCC(=O)c1ccc(OCC(=O)N2CCN(CC(=O)Nc3ccccc3C(F)(F)F)CC2)cc1	-3.3%	i	16.4µM*	i	12.3%
Cc1cc(O)cc2c1O[C@@](C)(CCC[C@@H](C)CCC[C@@H](C)CCCC(C)C)CC2	?	i	10.4%	i	0.4%
COC(=O)[C@@]12CCCCN1[C@H](c1ccc(-c3ccc(Cl)c(Cl)c3)c(OC)c1)[C@@H]1C(=O)N(C)C(=O)[C@@H]12	20.7%	i	.	i	26.3%
NC(=O)c1c(Br)n(C2OC(CO)C(O)C2O)c2ncnc(N)c12 (configuration not stated)	?	4.11µM*	.	9.2µM*	2.31µM*
O=C1C(=O)c2cccc3cccc1c23	?	16.4µM*	-6.2%	?	-1.1%
Cc1ccc(OP(=O)(NCc2ccccc2)Oc2ccc(C)cc2)cc1	?	?	-11.6%	14.6µM*	?
O=C(COc1ccccc1)N1CCN(C/C=C/c2ccccc2)CC1	13.9%	i	-21.8%	16.4µM*	2.3%
